The results in this text go back to ChEMBL document CHEMBL1961873, “Compounds: GSK PKIS; Assays: Nanosyn kinase panel” (2012).

One experiment has as its system Tyrosine-protein kinase ABL1 (Homo sapiens), P00519 [M351T]. As to conditions: at 0.1 µM.
What is called inhibition is the relative decrease from the control value, in per cent. Take `c1ccc(COc2ccc(Nc3ncnc4ccc(-c5ccco5)cc34)cc2)cc1`: the inhibition was 0.39%.
The same measure, in the same setting: the same measure for `COc1ccc2c(-c3ccnc(Nc4cccc(OC(F)(F)F)c4)n3)cnn2n1`: 1.37%; for `CN1CCC(n2cnc(-c3ccc(F)cc3)c2-c2ccnc(N)n2)CC1`: -0.15%; for `COc1ccc(-c2cc(-c3c[nH]nc3-c3ccccn3)ccn2)cc1`: 15.3%.
On the same count and under the same terms, as for `Cc1cccc(Nc2ncc(-c3ccccc3)o2)c1`, the figure is 2.38%; as for `COC(=O)c1sc(-n2cnc3cc(OC)c(OC)cc32)cc1OCc1ccccc1C(F)(F)F`, 4.03%; as for `N#Cc1c(NC(=O)CN2CCOCC2)sc2c1CCCC2`, 1.25%.
For `COc1ccc(-c2cc3c(N)ncnc3o2)cc1`, the inhibition was 0.58%.
Still for that read-out and setting: the same measure for `N#Cc1c(NC(=O)c2ccc(F)cc2)sc2c1CCCC2`: -1.3%; for `Cc1ccc2c(-c3ccnc(Nc4ccccc4)n3)c(-c3ccc(F)cc3)nn2n1`: 15.1%; for `CNC(=O)c1cc(-c2ccc(F)cc2)cc(-c2ccc(S(=O)(=O)N3CCCC3)cc2)c1N`: 0.22%.
Still for that read-out and setting: the same measure for `Cc1ccc(O)cc1Nc1ccnc2cc(-c3ccccn3)ccc12`: 93.6%; for `CCc1nn2ncccc2c1-c1ccnc(NC2CC2)n1`: 1.9%.
Still for that read-out and setting: as for `CCCN1CCC(c2ccc(Nc3nc(Nc4cc(F)ccc4C(N)=O)c4cc[nH]c4n3)c(OC)c2)CC1`, the figure is 1.91%.
In the case of `Fc1ccc(-c2nn3ccccc3c2-c2ccncc2)cc1`, the inhibition is -1.48%.
On the same count and under the same terms, the same measure for `O=C(O[C@H]1CN[C@H](C#Cc2cc3ncnc(Nc4ccc(Cc5ccccc5)cc4)c3s2)C1)N1CCOCC1`: -2.99%; for `COc1ccc(-c2nn3ncccc3c2-c2ccnc(Nc3ccc4c(c3)OCCO4)n2)cc1`: 20.9%; for `CN(C)CCOc1ccc(-c2nc(-c3ccncc3)c(-c3ccc4c(c3)CC/C4=N\O)[nH]2)cc1`: 6.36%.
Still for that read-out and setting: as for `CCN1CCC(CC(=O)Nc2n[nH]c3nnc(-c4cccc(F)c4F)cc23)CC1`, the figure is -0.03%.
Still for that read-out and setting: the same measure for `COc1cccc(-c2c[nH]c3c(N/N=C/c4ccncc4)ncnc23)c1`: 76.5%; for `Fc1ccc(-c2nn3ncccc3c2-c2ccnc(Nc3ccc4c(c3)OCCO4)n2)cc1`: 38.6%.
Take `COc1cc(Nc2nccc(Nc3ccc4c(C)n[nH]c4c3)n2)cc(OC)c1OC`: the inhibition was 28.9%.
On the same count and under the same terms, as for `CC(C)COC(=O)c1ccc2c(c1)/C(=C/Nc1ccc(S(N)(=O)=O)cc1)C(=O)N2`, the figure is 4.24%.
Still for that read-out and setting: the same measure for `NS(=O)(=O)c1ccc(N/N=C2\C(=O)Nc3ccc4ncccc4c32)cc1`: 9.67%; for `COc1cc(N2CCN(C(C)C)CC2)ccc1Nc1nc(Nc2ccc(F)cc2C(N)=O)c2cc[nH]c2n1`: 1.19%.
Still for that read-out and setting: as for `CCn1c(-c2nonc2N)nc2c(C#CC(C)(C)O)ncc(OC3CCNCC3)c21`, the figure is -0.57%; as for `CNC(=O)c1cccc(C#Cc2cncnc2Nc2ccc(OCc3cccc(F)c3)c(Cl)c2)c1`, 0.11%; as for `Fc1cccc(COc2ccc(Nc3ncnc4sc(-c5ccco5)cc34)cc2Cl)c1`, 0.31%.
As to `c1ccc(-c2nc3n(c2-c2ccc4c(c2)OCO4)CCC3)nc1`, the inhibition was 1.01%.
In the case of `O=S(=O)(CCNCc1ccc(-c2ccc3ncnc(Nc4ccc(OCc5cccc(F)c5)c(Cl)c4)c3c2)o1)c1ccccc1`, the inhibition turned out to be 1.27%.
The same measure, in the same setting: the same measure for `COc1cc(/C=N/Nc2ncnc3[nH]ncc23)ccc1O`: 42.9%.
Take `CS(=O)(=O)CCNCc1coc(-c2ccc3ncnc(Nc4ccc(OCc5ccccc5)cc4)c3c2)c1`: the inhibition was 1.21%.
Same read-out and setting: as for `COc1cc2c(cc1Nc1nc(Nc3ccsc3C(N)=O)c3cc[nH]c3n1)N(C(=O)CN(C)C)CCC2(C)C`, the figure is 2.15%.

A further experiment has the same test system. As to conditions: at 1 µM.
Turning to `c1ccc(COc2ccc(Nc3ncnc4ccc(-c5ccco5)cc34)cc2)cc1`, the inhibition was 2.41%.
The same measure, in the same setting: the same measure for `COc1ccc2c(-c3ccnc(Nc4cccc(OC(F)(F)F)c4)n3)cnn2n1`: 11.9%.
For the compound `CN1CCC(n2cnc(-c3ccc(F)cc3)c2-c2ccnc(N)n2)CC1`, the inhibition was 7.75%.
The same measure, in the same setting: as for `COc1ccc(-c2cc(-c3c[nH]nc3-c3ccccn3)ccn2)cc1`, the figure is 63.3%; as for `Cc1cccc(Nc2ncc(-c3ccccc3)o2)c1`, 21.6%.
Same read-out and setting: as for `COC(=O)c1sc(-n2cnc3cc(OC)c(OC)cc32)cc1OCc1ccccc1C(F)(F)F`, the figure is 16.2%.
Same read-out and setting: the same measure for `N#Cc1c(NC(=O)CN2CCOCC2)sc2c1CCCC2`: 4.91%; for `COc1ccc(-c2cc3c(N)ncnc3o2)cc1`: 11.2%.
In the case of `N#Cc1c(NC(=O)c2ccc(F)cc2)sc2c1CCCC2`, the inhibition amounted to 2.69%.
Same read-out and setting: as for `Cc1ccc2c(-c3ccnc(Nc4ccccc4)n3)c(-c3ccc(F)cc3)nn2n1`, the figure is 56.4%; as for `CNC(=O)c1cc(-c2ccc(F)cc2)cc(-c2ccc(S(=O)(=O)N3CCCC3)cc2)c1N`, 0.79%.
On the same count and under the same terms, the same measure for `Cc1ccc(O)cc1Nc1ccnc2cc(-c3ccccn3)ccc12`: 97.9%; for `CCc1nn2ncccc2c1-c1ccnc(NC2CC2)n1`: 4.54%; for `CCCN1CCC(c2ccc(Nc3nc(Nc4cc(F)ccc4C(N)=O)c4cc[nH]c4n3)c(OC)c2)CC1`: 7.76%.
On the same count and under the same terms, as for `Fc1ccc(-c2nn3ccccc3c2-c2ccncc2)cc1`, the figure is 8.75%; as for `O=C(O[C@H]1CN[C@H](C#Cc2cc3ncnc(Nc4ccc(Cc5ccccc5)cc4)c3s2)C1)N1CCOCC1`, -0.59%.
In the case of `COc1ccc(-c2nn3ncccc3c2-c2ccnc(Nc3ccc4c(c3)OCCO4)n2)cc1`, the inhibition was determined as 63.3%.
The same measure, in the same setting: as for `CN(C)CCOc1ccc(-c2nc(-c3ccncc3)c(-c3ccc4c(c3)CC/C4=N\O)[nH]2)cc1`, the figure is 30.4%; as for `CCN1CCC(CC(=O)Nc2n[nH]c3nnc(-c4cccc(F)c4F)cc23)CC1`, 3.11%.
Same read-out and setting: the same measure for `COc1cccc(-c2c[nH]c3c(N/N=C/c4ccncc4)ncnc23)c1`: 92.5%; for `Fc1ccc(-c2nn3ncccc3c2-c2ccnc(Nc3ccc4c(c3)OCCO4)n2)cc1`: 81%.
On the same count and under the same terms, as for `COc1cc(Nc2nccc(Nc3ccc4c(C)n[nH]c4c3)n2)cc(OC)c1OC`, the figure is 75.6%; as for `CC(C)COC(=O)c1ccc2c(c1)/C(=C/Nc1ccc(S(N)(=O)=O)cc1)C(=O)N2`, 33.2%; as for `NS(=O)(=O)c1ccc(N/N=C2\C(=O)Nc3ccc4ncccc4c32)cc1`, 48.9%.
Consider `COc1cc(N2CCN(C(C)C)CC2)ccc1Nc1nc(Nc2ccc(F)cc2C(N)=O)c2cc[nH]c2n1`, for which the inhibition turned out to be 2.15%.
Still for that read-out and setting: the same measure for `CCn1c(-c2nonc2N)nc2c(C#CC(C)(C)O)ncc(OC3CCNCC3)c21`: 0.51%; for `CNC(=O)c1cccc(C#Cc2cncnc2Nc2ccc(OCc3cccc(F)c3)c(Cl)c2)c1`: 2.15%.
Same read-out and setting: as for `Fc1cccc(COc2ccc(Nc3ncnc4sc(-c5ccco5)cc34)cc2Cl)c1`, the figure is 1.04%.
Same read-out and setting: as for `c1ccc(-c2nc3n(c2-c2ccc4c(c2)OCO4)CCC3)nc1`, the figure is 3.51%; as for `O=S(=O)(CCNCc1ccc(-c2ccc3ncnc(Nc4ccc(OCc5cccc(F)c5)c(Cl)c4)c3c2)o1)c1ccccc1`, 2.88%.
Take `COc1cc(/C=N/Nc2ncnc3[nH]ncc23)ccc1O`: the inhibition came to 87.9%.
The same measure, in the same setting: the same measure for `CS(=O)(=O)CCNCc1coc(-c2ccc3ncnc(Nc4ccc(OCc5ccccc5)cc4)c3c2)c1`: 1.86%; for `COc1cc2c(cc1Nc1nc(Nc3ccsc3C(N)=O)c3cc[nH]c3n1)N(C(=O)CN(C)C)CCC2(C)C`: 1.57%.
